This note sets out measurements from PubChem BioAssay (Tox21).

Several values for one entry are separate records, joined by “and”; a condition that tells them apart may be missing. Equal values may be shown once. Results filed as inconclusive are left out. More than one record can exist for a structure, and the calls need not agree. Activity calls are given as the source filed them. Unless noted, calls come from the whole dose curve; as a rule, active = well fitted curve in the direction sought with a large enough effect in the repeat runs; inconclusive = weak or mixed curves; inactive = no such curve, though single readings can be large; an effect the other way counts as inactive or inconclusive.

A short description of experiment [1]: qHTS assay to identify aromatase inhibitors - cell viability counter screen (AID 743084).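 Note: cells stimulated with testosterone during compound exposure; nearly all actives have a fitted effect of over 55% in size.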 Note: potency is the fitted concentration of half-maximal effect. In general terms: In qHTS, concentration-response curves come from the screen itself.
Experiment [2] has as its target Aryl hydrocarbon receptor (Homo sapiens) (UniProt P35869). Kind of experiment: qHTS assay to identify small molecule that activate the aryl hydrocarbon receptor (AhR) signaling pathway (AID 743085).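 Note: HG2L7.5c1 human HepG2 liver cells with stably integrated DRE-driven firefly reporter; series mostly up to about 70 µM; nearly all actives have a fitted effect of over 15% in size.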 In a few lines:
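Luminescence (ONE-Glo) from a dioxin-responsive-element luciferase reporter in HG2L7.5c1 HepG2 cells after 24 hr compound exposure at 37C; viability measured by CellTiter-Fluor fluorescence beforehand.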

A short description of experiment [3]: qHTS assay to identify small molecule that activate the aryl hydrocarbon receptor (AhR) signaling pathway - cell viability counter screen (AID 743086). Note: nearly all actives have a fitted effect of over 45% in size. Note: potency is the fitted concentration of half-maximal effect. The essentials:
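Cytotoxicity counter screen: CellTiter-Fluor signal (30 min, 37 C) in 4000 HepG2 cells/well carrying the DRE-luciferase reporter, following 24 h compound exposure at 37 C.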

The target in experiment [4] is Peroxisome proliferator-activated receptor gamma (Homo sapiens) (UniProt P37231). Kind of experiment: qHTS assay to identify small molecule agonists of the peroxisome proliferator-activated receptor gamma (PPARg) signaling pathway (AID 743094; active = well fitted activation curve with a large enough effect in the signal ratio in the repeat runs, not every such curve was filed as active; the % refers to the signal ratio). The essentials: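 GeneBLAzer PPARg UAS-bla HEK293H cells carrying a stably integrated beta-lactamase reporter were pre-incubated 5 h at 37C, then exposed to compounds in DMSO for 17 h at 37C; LiveBLAzer B/G FRET substrate was added for 1 h at room temperature and fluorescence read.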
Chain of Peroxisome proliferator-activated receptor gamma (Homo sapiens) (P37231 whole entry, looked up): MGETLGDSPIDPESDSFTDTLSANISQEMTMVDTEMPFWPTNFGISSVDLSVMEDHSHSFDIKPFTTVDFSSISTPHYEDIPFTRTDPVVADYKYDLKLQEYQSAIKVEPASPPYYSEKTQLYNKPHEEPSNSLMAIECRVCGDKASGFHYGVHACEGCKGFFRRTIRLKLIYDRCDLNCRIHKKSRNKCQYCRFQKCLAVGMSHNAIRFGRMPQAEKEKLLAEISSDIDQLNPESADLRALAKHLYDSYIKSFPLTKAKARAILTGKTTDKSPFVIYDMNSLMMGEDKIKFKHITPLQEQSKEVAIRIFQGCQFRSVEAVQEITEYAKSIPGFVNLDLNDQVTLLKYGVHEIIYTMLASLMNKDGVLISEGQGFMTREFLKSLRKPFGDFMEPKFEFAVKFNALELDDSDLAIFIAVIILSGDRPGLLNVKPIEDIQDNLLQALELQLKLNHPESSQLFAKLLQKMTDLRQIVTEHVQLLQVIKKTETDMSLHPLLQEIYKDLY

The target is the same in experiment [5]. As to the kind of experiment: qHTS assay to identify small molecule antagonists of the peroxisome proliferator-activated receptor gamma (PPARg) signaling pathway (AID 743191; calls by dose curve; note: nearly all actives have a fitted effect of over 30% in size; note: potency is the fitted concentration of half-maximal effect). In a few lines:
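Beta-lactamase reporter under UAS control in HEK293H PPARg-bla cells; compound treatment 17 h at 37C. Read-out: fluorescence intensity after 1 h room-temperature incubation with LiveBLAzer B/G FRET substrate.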

Experiment [6] can be described thus: qHTS assay to identify small molecule antagonists of the peroxisome proliferator-activated receptor gamma (PPARg) signaling pathway - cell viability counter screen (AID 743194). Note: nearly all actives have a fitted effect of over 55% in size. As to conditions: Potency: co-treated with 50 nM rosiglitazone unless noted. The essentials: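 Viability was measured as CellTiter-Glo luminescence in GeneBLAzer PPARg UAS-bla HEK293H cells. These cells had been exposed 17 h at 37 C to compounds together with rosiglitazone at 50 nM final, with the beta-lactamase readout taken in the same wells.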

Experiment [7] is described as follows: qHTS assay for small molecule agonists of the antioxidant response element (ARE) signaling pathway (AID 743202; active = well fitted activation curve with a large enough effect in the signal ratio in the repeat runs, not every such curve was filed as active; the % refers to the signal ratio; note: potency is the fitted concentration of half-maximal effect). The essentials: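 An ARE-responsive beta-lactamase gene stably integrated in HepG2 cells serves as reporter. After 5 h plating and 16 h compound incubation at 37 C, fluorescence of the B/G FRET substrate was measured.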
Experiment [8] in a line: qHTS assay for small molecule agonists of the antioxidant response element (ARE) signaling pathway - cell viability counter screen (AID 743203; calls by dose curve; note: nearly all actives have a fitted effect of over 55% in size; note: potency is the fitted concentration of half-maximal effect). In a few lines:
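CellSensor ARE-bla HepG2 cells, 2,000 per well, rested 5 hrs at 37C/5% CO2, then exposed to compound in DMSO for 16 hrs; viability read as CellTiter-Glo luminescence after 30 min at room temperature, in the reporter wells.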

A short description of experiment [9]: qHTS assay for small molecule activators of the heat shock response signaling pathway - cell viability counter screen (AID 743209). Note: nearly all actives have a fitted effect of over 50% in size. In a few lines:
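CellSensor HSE-bla HeLa cells, plated overnight at 37 C/5% CO2, were exposed to compounds in DMSO for 5 h at 37 C. Viability was then read in the same wells by CellTiter-Glo luminescence after 30 min at room temperature.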

Experiment [10] is described as follows: qHTS assay for small molecule activators of the heat shock response signaling pathway (AID 743210; active = well fitted activation curve with a large enough effect in the signal ratio in the repeat runs, with a control signal flat, not every such curve was filed as active; the % refers to the signal ratio;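 note: HeLa cells with beta-lactamase reporter driven by heat shock elements; series mostly up to about 63 µM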). The essentials: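 In HSE-bla HeLa cells, 5 h compound incubation (37 C) precedes addition of LiveBLAzer B/G substrate; after 2.5 h at room temperature, fluorescence intensity indicates reporter induction.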
The nature of experiment [11]: qHTS assay to identify small molecule agonists of the peroxisome proliferator-activated receptor delta (PPARd) signaling pathway - cell viability counter screen (AID 743211). Note: nearly all actives have a fitted effect of over 55% in size. The essentials:
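Viability was measured as CellTiter-Glo luminescence (30 min, room temperature) in the same wells as the beta-lactamase readout. GeneBLAzer PPARd UAS-bla HEK293H cells received compound after 5 h plating and were incubated 17 h at 37 C.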

Experiment [12] concerns the target Peroxisome proliferator-activated receptor delta (Homo sapiens) (UniProt Q03181). Kind of experiment: qHTS assay to identify small molecule agonists of the peroxisome proliferator-activated receptor delta (PPARd) signaling pathway (AID 743212; calls by dose curve). The essentials: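 HEK293H UAS-bla reporter cells, human PPARd system; compounds delivered in DMSO after 5 h plating, then at 37 C. Beta-lactamase FRET read, 2 h RT substrate step.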

Experiment [13] has the same target. As to the kind of experiment: qHTS assay to identify small molecule antagonists of the peroxisome proliferator-activated receptor delta (PPARd) signaling pathway (AID 743215; active = well fitted inhibition curve with a large enough effect in the signal ratio in the repeat runs, not every such curve was filed as active; the % refers to the signal ratio;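 note: cells stimulated with agonist L165041 at 300 nM final during compound exposure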; note: potency is the fitted concentration of half-maximal effect). In a few lines: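 PPARd UAS-bla HEK293H cells were pre-incubated 5 h at 37 C, then given test compounds in DMSO plus agonist L165041 (300 nM final). After 17 h at 37 C, beta-lactamase FRET substrate was added; fluorescence read after 2 h at room temperature.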

Experiment [14] is described as follows: qHTS assay to identify small molecule agonists of the farnesoid-X-receptor (FXR) signaling pathway - cell viability counter screen (AID 743218). Note: nearly all actives have a fitted effect of over 45% in size. Note: potency is the fitted concentration of half-maximal effect. In a few lines: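 FXR-UAS-bla HEK 293T cells, plated 5 h at 37 C, were exposed to compounds for 16 h at 37 C. CellTiter-Glo was then added to the same wells as the bla readout; luminescence read after 30 min at room temperature.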

Experiment [15] in a line: qHTS assay to identify small molecule antagonists of the farnesoid-X-receptor (FXR) signaling pathway - cell viability counter screen (AID 743221; active = well fitted cell-killing curve with a large enough effect in the repeat runs, not every such curve was filed as active; note: nearly all actives have a fitted effect of over 50% in size; note: potency is the fitted concentration of half-maximal effect). In a few lines: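 Cytotoxicity counter screen run in the FXR-bla reporter wells: HEK 293T cells exposed to compound with 50 uM (final) chenodeoxycholic acid for 16 h, 37 C, then viability measured by CellTiter-Glo luminescence after 30 min, room temperature.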

Experiment [16] is described as follows: qHTS assay to identify small molecule antagonists of the peroxisome proliferator-activated receptor delta (PPARd) signaling pathway - cell viability counter screen (AID 743213). Note: nearly all actives have a fitted effect of over 50% in size. Note: potency is the fitted concentration of half-maximal effect. In a few lines: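 Cytotoxicity counter screen: CellTiter-Glo luminescence read 30 min after addition, in the same wells as the reporter assay. There, PPARd UAS-bla HEK293H cells (3000/well) were treated 17 h at 37 C with compound and 300 nM L165041.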

The target of experiment [17] is Vitamin D3 receptor (Homo sapiens) (UniProt P11473). As to the kind of experiment: qHTS assay to identify small molecule agonists of the vitamin D receptor (VDR) signaling pathway (AID 743222; calls by dose curve). In a few lines:
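VDR-bla cells were plated 4 h at 37C/5% CO2, then exposed to compounds in DMSO for 16 h. After LiveBLAzer B/G FRET substrate addition and 2 h at room temperature, beta-lactamase reporter fluorescence was read.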

Experiment [18] shares this target. As to the kind of experiment: qHTS assay to identify small molecule antagonists of the vitamin D receptor (VDR) signaling pathway (AID 743223; active = well fitted inhibition curve with a large enough effect in the signal ratio in the repeat runs, not every such curve was filed as active; the % refers to the signal ratio). The essentials:
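Antagonist mode: compound added to VDR-bla cells alongside agonist 1alpha,25-dihydroxyvitamin D3 (3 nM final), incubation 16 h at 37C. Read-out is LiveBLAzer FRET fluorescence, 2 h at room temperature.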

In experiment [19] the target is Bile acid receptor (Homo sapiens) (UniProt Q96RI1). Kind of experiment: qHTS assay to identify small molecule agonists of the farnesoid-X-receptor (FXR) signaling pathway (AID 743220; active = well fitted activation curve with a large enough effect in the signal ratio in the repeat runs, not every such curve was filed as active; the % refers to the signal ratio). The essentials:
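Beta-lactamase reporter under UAS control in GeneBLAzer FXR HEK 293T cells (5000/well) measured with LiveBLAzer FRET substrate after 2 h at room temperature. Compound exposure lasted 16 h at 37C.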

The target is the same in experiment [20]. Kind of experiment: qHTS assay to identify small molecule antagonists of the farnesoid-X-receptor (FXR) signaling pathway (AID 743217; active = well fitted inhibition curve with a large enough effect in the signal ratio in the repeat runs, not every such curve was filed as active; the % refers to the signal ratio). The essentials:
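FXR-UAS-bla HEK 293T cells pre-incubated 5 h at 37 °C, then exposed to compounds with chenodeoxycholic acid (50 uM final) for 16 h at 37 °C. Beta-lactamase reporter read by LiveBLAzer B/G FRET substrate fluorescence after 2 h at room temperature.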

Chain of Peroxisome proliferator-activated receptor delta (Homo sapiens) (Q03181 whole entry, looked up): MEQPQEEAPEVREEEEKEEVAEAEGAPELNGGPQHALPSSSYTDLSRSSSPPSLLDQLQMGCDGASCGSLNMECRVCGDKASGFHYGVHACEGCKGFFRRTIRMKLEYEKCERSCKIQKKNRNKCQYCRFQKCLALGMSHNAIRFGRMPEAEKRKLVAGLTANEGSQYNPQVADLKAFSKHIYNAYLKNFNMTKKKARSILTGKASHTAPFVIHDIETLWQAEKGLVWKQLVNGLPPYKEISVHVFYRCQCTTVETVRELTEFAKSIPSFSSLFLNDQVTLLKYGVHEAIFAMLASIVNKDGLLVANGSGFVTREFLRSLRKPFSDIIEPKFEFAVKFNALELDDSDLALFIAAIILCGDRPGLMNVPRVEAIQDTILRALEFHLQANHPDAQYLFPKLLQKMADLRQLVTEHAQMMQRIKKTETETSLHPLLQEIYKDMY
Chain of Vitamin D3 receptor (Homo sapiens) (P11473 whole entry, looked up): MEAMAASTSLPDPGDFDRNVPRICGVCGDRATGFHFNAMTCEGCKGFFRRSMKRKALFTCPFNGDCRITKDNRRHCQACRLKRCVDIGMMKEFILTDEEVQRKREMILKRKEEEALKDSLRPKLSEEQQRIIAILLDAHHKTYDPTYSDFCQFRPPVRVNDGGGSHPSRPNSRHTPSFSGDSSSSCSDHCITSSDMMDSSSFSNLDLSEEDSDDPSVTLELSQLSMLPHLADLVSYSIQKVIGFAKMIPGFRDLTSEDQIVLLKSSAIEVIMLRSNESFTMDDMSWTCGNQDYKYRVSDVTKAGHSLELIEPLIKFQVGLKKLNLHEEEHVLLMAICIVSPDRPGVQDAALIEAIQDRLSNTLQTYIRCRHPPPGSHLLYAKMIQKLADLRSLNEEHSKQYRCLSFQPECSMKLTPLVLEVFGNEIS
Chain of Bile acid receptor (Homo sapiens) (Q96RI1 whole entry, looked up): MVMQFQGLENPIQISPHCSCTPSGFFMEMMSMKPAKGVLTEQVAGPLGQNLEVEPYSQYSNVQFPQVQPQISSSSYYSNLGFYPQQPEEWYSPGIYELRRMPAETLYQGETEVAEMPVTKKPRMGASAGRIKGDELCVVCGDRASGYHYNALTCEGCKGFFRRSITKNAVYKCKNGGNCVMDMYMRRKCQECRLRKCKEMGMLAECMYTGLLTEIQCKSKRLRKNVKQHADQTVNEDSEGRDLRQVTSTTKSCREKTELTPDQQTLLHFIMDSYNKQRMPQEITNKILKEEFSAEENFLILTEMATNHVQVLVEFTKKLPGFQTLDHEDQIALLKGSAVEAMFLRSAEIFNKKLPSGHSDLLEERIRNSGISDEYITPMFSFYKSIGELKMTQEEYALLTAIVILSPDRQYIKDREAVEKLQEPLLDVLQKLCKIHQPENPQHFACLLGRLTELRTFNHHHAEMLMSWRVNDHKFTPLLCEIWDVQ
Chain of Aryl hydrocarbon receptor (Homo sapiens) (P35869 whole entry, looked up): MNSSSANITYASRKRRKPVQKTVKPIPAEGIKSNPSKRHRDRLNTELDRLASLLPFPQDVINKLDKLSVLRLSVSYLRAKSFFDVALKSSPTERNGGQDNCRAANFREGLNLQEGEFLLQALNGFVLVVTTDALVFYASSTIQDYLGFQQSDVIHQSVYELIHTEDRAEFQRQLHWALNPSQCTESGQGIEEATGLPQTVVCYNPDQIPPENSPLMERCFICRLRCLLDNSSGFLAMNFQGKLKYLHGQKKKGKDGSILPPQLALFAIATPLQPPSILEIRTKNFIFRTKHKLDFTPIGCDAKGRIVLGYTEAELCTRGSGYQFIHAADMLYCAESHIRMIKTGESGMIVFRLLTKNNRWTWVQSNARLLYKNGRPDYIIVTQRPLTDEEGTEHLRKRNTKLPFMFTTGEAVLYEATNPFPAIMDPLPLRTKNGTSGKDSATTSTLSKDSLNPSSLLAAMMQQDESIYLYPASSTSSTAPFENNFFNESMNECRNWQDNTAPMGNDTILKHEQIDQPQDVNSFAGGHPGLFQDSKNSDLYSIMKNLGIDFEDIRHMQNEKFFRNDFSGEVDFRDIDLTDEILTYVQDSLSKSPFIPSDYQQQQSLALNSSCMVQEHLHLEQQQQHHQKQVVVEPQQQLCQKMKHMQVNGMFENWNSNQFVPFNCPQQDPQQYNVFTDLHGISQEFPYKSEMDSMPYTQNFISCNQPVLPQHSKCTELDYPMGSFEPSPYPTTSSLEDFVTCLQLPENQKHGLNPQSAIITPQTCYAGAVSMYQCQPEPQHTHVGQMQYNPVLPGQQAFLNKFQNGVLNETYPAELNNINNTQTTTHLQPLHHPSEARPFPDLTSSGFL

For `C=C(C)[C@H]1Cc2c(ccc3c2O[C@@H]2COc4cc(OC)c(OC)cc4[C@@H]2C3=O)O1`, the Potency was 34.8 µM (active) and 34.4 µM (active) in experiment [1]; “inactive and 39.1 µM (active) and 21.7 µM (active)” in experiment [3]; 13.3 µM (active) in experiment [5]; 0.0077 µM (active) in experiment [7]; 15.6 µM (active) and 3.86 µM (active) and 3.76 µM (active) in experiment [8]; 4.9 µM (active) and inactive in experiment [13]. Besides, the Potency entry in experiment [2], in experiment [4], in experiment [6], in experiment [9], in experiment [10] and in [11] was “inactive” each time. For the same compound, the Potency entry in [12], in experiment [14] and in [15] was “inactive” throughout.

For `O=[N+]([O-])c1cccc2ccccc12`, the Potency result in [1], in [2], in experiment [3], in experiment [4], in [5] and in experiment [6] was “inactive” throughout. Further, the Potency result in experiment [7], in experiment [8], in experiment [9], in experiment [10], in experiment [11] and in experiment [12] was “inactive” throughout. Besides, the Potency result in experiment [16], in experiment [13], in experiment [14] and in experiment [15] was “inactive” in each case.

`NC(=S)Nc1ccccc1`: the Potency result in [1], in experiment [2], in experiment [3], in experiment [4], in experiment [5] and in experiment [6] was “inactive” throughout. Also, the Potency result in experiment [7], in experiment [8], in experiment [9], in experiment [10], in experiment [11] and in experiment [12] was “inactive” throughout. Besides, the Potency result in [16], in experiment [13] and in experiment [15] was “inactive” throughout. Moreover, the result in experiment [17] and in experiment [18] was inactive.

Turning to `Nc1c(Cl)cc([N+](=O)[O-])cc1Cl`, the Potency entry in experiment [1], in [2], in experiment [3], in [4], in [5] and in experiment [6] was “inactive” in each case. In addition, the Potency result in experiment [7], in [8], in [9], in experiment [10], in experiment [11] and in [12] was “inactive” each time. For the same compound, in [13], the Potency result is “inactive”. Besides, the Potency result in experiment [16] is “inactive and 4.36 µM (active)”; in experiment [14], 2.75 µM (active); in experiment [15], “inactive and 4.36 µM (active)”. The call in [19], in experiment [17] and in experiment [18] was inactive.

For `CN(C)C(=O)Nc1ccc(Cl)cc1`, the Potency result in [1], in experiment [2], in experiment [3], in [4], in [5] and in [6] was “inactive” throughout. Besides, the Potency result in [7], in experiment [8], in experiment [9], in experiment [10], in experiment [11] and in experiment [12] was “inactive” throughout. Also, the Potency result in experiment [16], in [13], in experiment [20], in experiment [14] and in experiment [15] was “inactive” throughout. The outcome in experiment [17] and in experiment [18] was inactive.

Turning to `c1nc[nH]n1`, the Potency entry in [1], in [2], in [3], in experiment [4], in [5] and in [6] was “inactive” in each case. The Potency entry in experiment [7], in experiment [8], in experiment [9], in [10], in experiment [11] and in experiment [12] was “inactive” in each case. Further, the Potency result in experiment [16], in experiment [13], in experiment [20] and in experiment [15] was “inactive” each time. The result in experiment [17] and in [18] was inactive.

Regarding `O=P(O)(O)CCCl`, the Potency entry in experiment [1], in experiment [2], in [3], in [4], in experiment [5] and in experiment [6] was “inactive” each time. Further, the Potency result in experiment [7], in experiment [8], in [9], in experiment [10], in [11] and in experiment [12] was “inactive” in each case. Besides, the Potency entry in experiment [16], in [13], in experiment [20] and in experiment [15] was “inactive” in each case. Also, the compound was classed as inactive in [19], in experiment [17] and in [18].
